Our source for the growth inhibition values is PubChem BioAssay (NCI).

Experiment [1] in a line: NCI Yeast Anticancer Drug Screen. Data for the rad50 strain (AID 155).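 Further: 0% = growth of vehicle-only cultures of the same strain.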 The note with it: S. cerevisiae rad50 strain growth inhibition; at 50.0 µM; active compounds read high. Put shortly:
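DNA repair mutant yeast, compound exposure, growth read-out; inhibition is taken relative to vehicle.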

The nature of experiment [2]: NCI Yeast Anticancer Drug Screen. Data for the mec2-1 strain (AID 157). Conditions: S. cerevisiae mec2-1 strain, at 50.0 µM, active compounds read high. An outline of the steps:
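Using mec2-1 yeast: add compound, measure growth, express inhibition versus vehicle-treated cultures.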

The nature of experiment [3]: NCI Yeast Anticancer Drug Screen. Data for the sgs1 mgt1 strain (AID 161).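 Further: 0% = growth of cultures given vehicle only.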 The note with it: S. cerevisiae sgs1 mgt1 strain, at 50.0 µM, active compounds read high. An outline of the steps:
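This yeast growth screen uses a strain with defined DNA-repair lesions; compound-treated growth is compared with vehicle-treated growth.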

The nature of experiment [4]: NCI Yeast Anticancer Drug Screen. Data for the cln2 rad14 strain (AID 165).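 Further: 0% = growth equal to vehicle treated cultures.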 The note with it: S. cerevisiae cln2 rad14 strain, at 50.0 µM, active compounds read high. An outline of the steps: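 Yeast strain cln2 rad14, bearing defects in cell cycle control and DNA repair, serves as the test system; values reflect growth inhibition compared with vehicle.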
Experiment [5] is described as follows: NCI Yeast Anticancer Drug Screen. Data for the bub3 strain (AID 167). The note with it: S. cerevisiae bub3 mutant strain, at 50.0 µM, active compounds read high. Put shortly:
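In this screen, a yeast mutant lacking normal mitotic checkpoint function is challenged with compound. Relative growth versus vehicle gives the inhibition value.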

Experiment [6] is described as follows: NCI Yeast Anticancer Drug Screen. Data for the mlh1 rad18 strain (AID 175). The note with it: S. cerevisiae mlh1 rad18 strain growth inhibition; at 50.0 µM; active compounds read high. An outline of the steps: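 Steps: expose repair-defective yeast to compound; measure growth; express inhibition against vehicle-treated controls.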

This is part of a sample that, as a whole, favours compounds with a hit. Of some 79,000 tested, about 15% had one in any assay. A number with no mark means an inactive call. Activity calls are given as the source filed them. No stated cut-off is given here; in the data, active means growth inhibition above about 70%; inactive means the rest.

As to `CC(C(=O)O)C(=O)NNc1ccccc1` (stereo unspecified), the growth inhibition is 7.8% in experiment [1]; -17.9% in experiment [2]; -6.7% in experiment [3]; 8.4% in experiment [4]; -2.1% in experiment [5]; -16.4% in experiment [6].

Regarding `Cc1nc2cccc([N+](=O)[O-])c2c(O)[n+]1C`, the growth inhibition in experiment [1] was -13.9%; in experiment [2], -10.8%; in experiment [3] it was -12.4%; in experiment [4] it was -17.6%; in experiment [5], -9.05%; in experiment [6], -17.9%.

As for `COc1cccc(CCC(=O)O)c1`, the growth inhibition in experiment [1] was -11.7%; in experiment [2], -9.75%; in experiment [3], -21.6%; in experiment [4] it was 31%; in experiment [5], -1.45%; in experiment [6] it was 2.7%.

Regarding `CCOC(=O)CCCC(NC(=O)c1ccc(N2CCN(c3c(N)nc(N)nc3NC)CC2)cc1)C(=O)OCC` (stereo unspecified), the growth inhibition in experiment [1] was 9.95%; in experiment [2], 5.75%; in experiment [3], -0.4%; in experiment [4], 6.55%; in experiment [5], -3.95%; in experiment [6], -2.3%.

Take `CN1CCN(CCN2C(=O)c3ccccc3C2=O)CC1`: the growth inhibition in experiment [1] is -12.3%; in experiment [2], 2.65%; in experiment [3], -10.5%; in experiment [4] it was -15%; in experiment [5], -10.8%; in experiment [6], -43.8%.

On to `CC(C)(C)OC[C@H](O)CC#N`, for which the growth inhibition in experiment [1] was -8.2%; in experiment [2], -61.4%; in experiment [3], -36.1%; in experiment [4] it was -20.4%; in experiment [5], -30.8%; in experiment [6], -26.4%.

Take `CCOC(=O)CCC1(C(=O)OCC)CCCC1=O` (stereo unspecified): the growth inhibition in experiment [1] is -12.9%; in experiment [2] it was -21.3%; in experiment [3], -27.4%; in experiment [4], -9.7%; in experiment [5], 10.6%; in experiment [6], -19.3%.

Regarding `CC(c1ccc(N)cc1)n1cnc2c(Cl)ncnc21` (stereo unspecified), the growth inhibition in experiment [1] was -3.75%; in experiment [2], 18.2%; in experiment [3], 4.1%; in experiment [4] it was -5.5%; in experiment [5], 8.85%; in experiment [6], 7.85%.

Consider `O=C(Cc1ccccc1CC(=O)Oc1ccccc1)Oc1ccccc1`, for which the growth inhibition was 9.1% in experiment [1]; -3.9% in experiment [2]; 10.8% in experiment [3]; 5.2% in experiment [4]; 18.9% in experiment [5]; 5.75% in experiment [6].

On to `CC(=S)N=Cc1c(C)[nH]n(-c2ccccc2)c1=O`, for which the growth inhibition was -49.4% in experiment [1]; -29.8% in experiment [2]; -41.4% in experiment [3]; 19.6% in experiment [4]; -57.7% in experiment [5]; -31.9% in experiment [6].

Consider `COc1cc(/C=N/N=C(\N)NO)cc(Cl)c1O`, for which the growth inhibition in experiment [1] was -20.4%; in experiment [2], -29.1%; in experiment [3], -27.3%; in experiment [4], -19.2%; in experiment [5], -8%; in experiment [6] it was -36.1%.

On to `N=S(c1ccccc1)c1ccccc1[N+](=O)[O-]` (stereo unspecified), for which the growth inhibition in experiment [1] was 16.2%; in experiment [2] it was -6.65%; in experiment [3] it was 18.6%; in experiment [4] it was 11.8%; in experiment [5], 4.35%; in experiment [6], -3.45%.

Take `c1ccc(C2OCC(OC3CCCCO3)CO2)cc1` (stereo unspecified): the growth inhibition was -0.1% in experiment [1]; -26.5% in experiment [2]; -24.6% in experiment [3]; -5.1% in experiment [4]; -9.45% in experiment [5]; -2.15% in experiment [6].

As to `COc1cc2c3c(c1)CCCN3CCC2`, the growth inhibition in experiment [1] was -40.6%; in experiment [2], -17%; in experiment [3], -20.5%; in experiment [4], -4.95%; in experiment [5], 13.2%; in experiment [6], -17.6%.

For `Oc1cc2c(cc1C(c1ccc3c(c1)OCO3)N1CCCC1)OCO2` (stereo unspecified), the growth inhibition in experiment [1] was -4.9%; in experiment [2], -9.35%; in experiment [3] it was 8.25%; in experiment [4] it was -27.6%; in experiment [5] it was 19.8%; in experiment [6], 28.4%.

As to `Cc1ccc(C2SC(N)=Nc3c2c(C)nn3C(=O)c2ccccc2O)cc1` (stereo unspecified), the growth inhibition in experiment [1] was 8.65%; in experiment [2], 16.4%; in experiment [3], 34.9%; in experiment [4], 5.65%; in experiment [5], 10.2%; in experiment [6], 12.7%.

For the compound `CN(c1ccc(Br)cc1)c1nc(N)nc(N)c1N=O`, the growth inhibition in experiment [1] is 16.4%; in experiment [2], -10.6%; in experiment [3], 5.05%; in experiment [4] it was -98.6%; in experiment [5], 5.2%; in experiment [6], -1.8%.

`O=c1oc2ccc3ccccc3c2c(-c2ccc(O)cc2)c1-c1ccccc1`: the growth inhibition in experiment [1] was 98.7% (active); in experiment [2] it was 98.5% (active); in experiment [3], 98.9% (active); in experiment [4], 97.2% (active); in experiment [5], 98.2% (active); in experiment [6], 98.7% (active).

Consider `N=C1N=C(N)C(CCCOc2cc(Cl)ccc2Cl)(CCCOc2cc(Cl)ccc2Cl)C(N)=N1`, for which the growth inhibition in experiment [1] was 99% (active); in experiment [2], 95.5% (active); in experiment [3], 97.4% (active); in experiment [4], 98.5% (active); in experiment [5], 98.9% (active); in experiment [6], 98% (active).

For the compound `CCOc1ccc(Nc2ncnc3sc4c(c23)CCCC4)cc1`, the growth inhibition was 10.3% in experiment [1]; -1% in experiment [2]; -1.15% in experiment [3]; 12.7% in experiment [4]; 17.2% in experiment [5]; 8.9% in experiment [6].

As for `NC(=O)CNc1ccc(CC2CCOC2=O)cc1` (stereo unspecified), the growth inhibition in experiment [1] is -7.45%; in experiment [2], -18.9%; in experiment [3] it was -5.9%; in experiment [4], 0.95%; in experiment [5] it was 0.6%; in experiment [6], -5.7%.
